This is an account of results in ChEMBL document CHEMBL1961873, “Compounds: GSK PKIS; Assays: Nanosyn kinase panel” (2012).

Experiment [1] deals with 5'-AMP-activated protein kinase catalytic subunit alpha-2 (Homo sapiens) (UniProt P54646). The settings on record: at 1 µM.
The target of experiment [2] is T1, NUAK family SNF1-like kinase 1 (Homo sapiens) (UniProt O60285).
T1 sequence (whole entry): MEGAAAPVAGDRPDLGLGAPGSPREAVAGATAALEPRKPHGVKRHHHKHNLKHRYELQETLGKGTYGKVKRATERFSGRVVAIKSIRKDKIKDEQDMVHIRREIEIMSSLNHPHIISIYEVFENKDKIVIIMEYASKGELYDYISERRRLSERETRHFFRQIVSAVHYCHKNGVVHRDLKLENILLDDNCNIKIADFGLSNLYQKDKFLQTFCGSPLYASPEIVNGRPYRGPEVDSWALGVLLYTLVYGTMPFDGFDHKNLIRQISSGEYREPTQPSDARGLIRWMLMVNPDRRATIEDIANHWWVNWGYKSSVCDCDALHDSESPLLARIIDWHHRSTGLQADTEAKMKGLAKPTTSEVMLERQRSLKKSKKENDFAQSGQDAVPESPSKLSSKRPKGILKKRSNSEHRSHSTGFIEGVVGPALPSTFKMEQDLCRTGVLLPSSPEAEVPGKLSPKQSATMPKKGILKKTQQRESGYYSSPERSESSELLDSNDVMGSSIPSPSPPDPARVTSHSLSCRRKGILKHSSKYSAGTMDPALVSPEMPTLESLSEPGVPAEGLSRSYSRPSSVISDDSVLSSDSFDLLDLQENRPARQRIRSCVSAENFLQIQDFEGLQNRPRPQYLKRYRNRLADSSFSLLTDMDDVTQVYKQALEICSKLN
The settings on record: at 0.1 µM.

Experiment [3] concerns the target T1, NUAK family SNF1-like kinase 1 (Homo sapiens). To be noted: at 1 µM.
The target in experiment [4] is T2, Serine/threonine-protein kinase BRSK1 (Homo sapiens) (UniProt Q8TDC3).
T2 sequence (whole entry): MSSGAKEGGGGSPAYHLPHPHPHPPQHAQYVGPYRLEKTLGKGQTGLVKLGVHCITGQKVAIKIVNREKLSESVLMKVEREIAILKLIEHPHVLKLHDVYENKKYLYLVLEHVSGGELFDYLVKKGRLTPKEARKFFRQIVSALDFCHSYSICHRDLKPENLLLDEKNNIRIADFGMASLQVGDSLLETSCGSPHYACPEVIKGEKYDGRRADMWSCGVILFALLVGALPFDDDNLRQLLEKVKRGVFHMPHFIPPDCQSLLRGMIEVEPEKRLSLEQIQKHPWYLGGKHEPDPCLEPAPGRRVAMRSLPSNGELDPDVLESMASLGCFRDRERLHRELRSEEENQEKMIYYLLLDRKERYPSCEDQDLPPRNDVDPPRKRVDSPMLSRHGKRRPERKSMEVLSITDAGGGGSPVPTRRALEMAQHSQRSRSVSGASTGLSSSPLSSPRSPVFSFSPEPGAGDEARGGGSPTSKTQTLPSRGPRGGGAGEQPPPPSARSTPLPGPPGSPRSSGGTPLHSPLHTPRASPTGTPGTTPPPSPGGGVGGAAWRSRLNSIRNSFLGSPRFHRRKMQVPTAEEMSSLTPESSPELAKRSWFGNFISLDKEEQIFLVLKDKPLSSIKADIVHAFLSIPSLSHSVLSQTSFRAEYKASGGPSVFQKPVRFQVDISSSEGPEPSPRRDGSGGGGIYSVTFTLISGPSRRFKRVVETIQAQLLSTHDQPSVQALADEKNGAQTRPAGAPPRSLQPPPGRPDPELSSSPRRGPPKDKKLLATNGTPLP
The settings on record: at 0.1 µM.

Experiment [5] concerns the target T2, Serine/threonine-protein kinase BRSK1 (Homo sapiens). The settings on record: at 1 µM.
Experiment [6] addresses T3, Serine/threonine-protein kinase BRSK2 (Homo sapiens) (UniProt Q8IWQ3).
T3 sequence (whole entry): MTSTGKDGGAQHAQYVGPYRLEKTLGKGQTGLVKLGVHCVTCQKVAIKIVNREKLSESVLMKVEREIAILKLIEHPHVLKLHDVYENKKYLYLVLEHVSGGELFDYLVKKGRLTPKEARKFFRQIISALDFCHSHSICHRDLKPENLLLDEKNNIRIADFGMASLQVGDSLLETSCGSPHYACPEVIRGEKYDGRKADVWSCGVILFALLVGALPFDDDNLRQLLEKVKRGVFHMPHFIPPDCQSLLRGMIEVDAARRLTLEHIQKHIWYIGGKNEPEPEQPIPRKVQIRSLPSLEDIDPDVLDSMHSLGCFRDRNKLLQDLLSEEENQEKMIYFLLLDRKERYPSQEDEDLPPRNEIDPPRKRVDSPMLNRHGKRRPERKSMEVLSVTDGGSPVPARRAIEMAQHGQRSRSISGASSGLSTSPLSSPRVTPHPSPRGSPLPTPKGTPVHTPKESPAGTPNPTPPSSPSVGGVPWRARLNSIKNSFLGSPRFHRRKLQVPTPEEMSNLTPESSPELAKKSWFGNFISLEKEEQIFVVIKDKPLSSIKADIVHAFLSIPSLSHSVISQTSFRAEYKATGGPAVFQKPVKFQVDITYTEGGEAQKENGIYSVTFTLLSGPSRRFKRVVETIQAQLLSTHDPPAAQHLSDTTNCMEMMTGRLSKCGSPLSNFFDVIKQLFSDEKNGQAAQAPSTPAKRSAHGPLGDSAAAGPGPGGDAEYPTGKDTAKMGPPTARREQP
To be noted: at 0.1 µM.

The target in experiment [7] is T3, Serine/threonine-protein kinase BRSK2 (Homo sapiens). To be noted: at 1 µM.
The target in experiment [8] is Calcium/calmodulin-dependent protein kinase type 1D (Homo sapiens) (UniProt Q8IU85). To be noted: at 0.1 µM.
The target is the same in experiment [9]. The settings on record: at 1 µM.
In experiment [10] the target is Calcium/calmodulin-dependent protein kinase type II subunit alpha (Homo sapiens) (UniProt Q9UQM7). The settings on record: at 0.1 µM.
For experiment [11] the target is unchanged. The settings on record: at 1 µM.
Experiment [12] has as its target Calcium/calmodulin-dependent protein kinase type II subunit delta (Homo sapiens) (UniProt Q13557). The settings on record: at 0.1 µM.
For experiment [13] the target is unchanged. To be noted: at 1 µM.
Experiment [14] addresses T4, Calcium/calmodulin-dependent protein kinase type IV (Homo sapiens) (UniProt Q16566).
T4 sequence (whole entry): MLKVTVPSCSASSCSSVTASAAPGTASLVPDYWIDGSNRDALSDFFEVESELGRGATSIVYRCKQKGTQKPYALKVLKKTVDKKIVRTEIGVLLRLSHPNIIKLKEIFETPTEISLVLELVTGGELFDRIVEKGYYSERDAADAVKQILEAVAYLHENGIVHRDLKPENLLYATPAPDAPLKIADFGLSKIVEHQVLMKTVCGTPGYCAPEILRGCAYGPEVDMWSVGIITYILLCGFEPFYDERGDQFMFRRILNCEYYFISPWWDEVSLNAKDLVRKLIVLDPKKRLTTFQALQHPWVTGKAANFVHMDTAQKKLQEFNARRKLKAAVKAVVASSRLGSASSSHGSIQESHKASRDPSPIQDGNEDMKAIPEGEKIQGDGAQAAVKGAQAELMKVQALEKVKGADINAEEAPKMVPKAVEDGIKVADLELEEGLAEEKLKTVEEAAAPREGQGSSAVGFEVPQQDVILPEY
The settings on record: at 0.1 µM.

Experiment [15] has as its target T4, Calcium/calmodulin-dependent protein kinase type IV (Homo sapiens). To be noted: at 1 µM.
Experiment [16] concerns the target T5, Serine/threonine-protein kinase Chk1 (Homo sapiens) (UniProt O14757).
T5 sequence (whole entry): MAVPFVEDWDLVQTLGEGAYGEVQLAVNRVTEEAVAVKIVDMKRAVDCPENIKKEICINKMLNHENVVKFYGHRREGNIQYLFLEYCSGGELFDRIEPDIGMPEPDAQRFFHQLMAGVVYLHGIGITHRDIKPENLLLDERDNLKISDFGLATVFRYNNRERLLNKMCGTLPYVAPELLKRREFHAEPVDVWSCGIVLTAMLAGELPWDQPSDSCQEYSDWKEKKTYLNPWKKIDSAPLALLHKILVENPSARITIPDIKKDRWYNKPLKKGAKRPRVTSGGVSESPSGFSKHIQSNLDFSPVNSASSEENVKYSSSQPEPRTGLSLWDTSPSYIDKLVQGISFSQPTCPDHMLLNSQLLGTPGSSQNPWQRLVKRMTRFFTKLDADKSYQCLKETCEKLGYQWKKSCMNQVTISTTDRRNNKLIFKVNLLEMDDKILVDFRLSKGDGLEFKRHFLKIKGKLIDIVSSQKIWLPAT
The settings on record: at 0.1 µM.

Experiment [17] addresses T5, Serine/threonine-protein kinase Chk1 (Homo sapiens). The settings on record: at 1 µM.
The target in experiment [18] is Serine/threonine-protein kinase Chk2 (Homo sapiens) (UniProt O96017). The settings on record: at 0.1 µM.
Experiment [19] shares this target. The settings on record: at 1 µM.
For experiment [20], the target named is Death-associated protein kinase 1 (Homo sapiens) (UniProt P53355). The settings on record: at 0.1 µM.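 Further: reported figure is the mean inhibition of DAPK1.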
Chain of Death-associated protein kinase 1 (Homo sapiens) (P53355 whole entry, looked up): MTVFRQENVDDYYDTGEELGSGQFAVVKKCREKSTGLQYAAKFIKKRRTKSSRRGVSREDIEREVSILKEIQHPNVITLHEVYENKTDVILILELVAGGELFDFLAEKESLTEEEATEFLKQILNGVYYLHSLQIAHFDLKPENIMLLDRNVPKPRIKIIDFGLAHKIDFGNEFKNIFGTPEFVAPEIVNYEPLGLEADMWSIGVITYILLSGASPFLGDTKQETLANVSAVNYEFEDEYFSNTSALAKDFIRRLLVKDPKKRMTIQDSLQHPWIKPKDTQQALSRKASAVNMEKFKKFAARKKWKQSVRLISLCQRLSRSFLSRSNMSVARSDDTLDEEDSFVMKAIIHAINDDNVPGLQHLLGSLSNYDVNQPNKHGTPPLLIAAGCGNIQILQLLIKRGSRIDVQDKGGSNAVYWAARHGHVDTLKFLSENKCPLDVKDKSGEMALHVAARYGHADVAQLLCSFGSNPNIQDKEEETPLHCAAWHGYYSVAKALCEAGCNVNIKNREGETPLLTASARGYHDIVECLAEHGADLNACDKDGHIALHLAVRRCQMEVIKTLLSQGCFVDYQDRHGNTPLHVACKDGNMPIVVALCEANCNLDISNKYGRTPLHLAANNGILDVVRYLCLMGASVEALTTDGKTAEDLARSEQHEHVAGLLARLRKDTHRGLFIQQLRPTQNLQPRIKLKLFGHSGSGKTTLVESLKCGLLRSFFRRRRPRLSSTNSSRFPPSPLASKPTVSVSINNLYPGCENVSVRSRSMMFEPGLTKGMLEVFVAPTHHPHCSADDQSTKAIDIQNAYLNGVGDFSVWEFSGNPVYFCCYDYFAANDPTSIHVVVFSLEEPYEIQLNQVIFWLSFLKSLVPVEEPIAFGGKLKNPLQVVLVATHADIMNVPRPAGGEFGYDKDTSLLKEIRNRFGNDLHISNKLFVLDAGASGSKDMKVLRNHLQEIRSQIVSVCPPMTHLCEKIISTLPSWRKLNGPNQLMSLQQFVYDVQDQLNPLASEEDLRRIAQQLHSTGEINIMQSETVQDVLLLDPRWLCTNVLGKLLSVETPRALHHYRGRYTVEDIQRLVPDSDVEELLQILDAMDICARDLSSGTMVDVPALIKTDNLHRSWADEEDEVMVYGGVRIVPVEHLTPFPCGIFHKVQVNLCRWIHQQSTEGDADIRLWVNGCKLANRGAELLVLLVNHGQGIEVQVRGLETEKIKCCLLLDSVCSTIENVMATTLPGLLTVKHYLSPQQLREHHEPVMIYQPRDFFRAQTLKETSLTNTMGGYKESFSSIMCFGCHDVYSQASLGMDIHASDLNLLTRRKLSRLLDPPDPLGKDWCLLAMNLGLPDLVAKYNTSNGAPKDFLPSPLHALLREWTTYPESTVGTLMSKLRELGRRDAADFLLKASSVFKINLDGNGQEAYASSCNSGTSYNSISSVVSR

Chain of Calcium/calmodulin-dependent protein kinase type II subunit alpha (Homo sapiens) (Q9UQM7 whole entry): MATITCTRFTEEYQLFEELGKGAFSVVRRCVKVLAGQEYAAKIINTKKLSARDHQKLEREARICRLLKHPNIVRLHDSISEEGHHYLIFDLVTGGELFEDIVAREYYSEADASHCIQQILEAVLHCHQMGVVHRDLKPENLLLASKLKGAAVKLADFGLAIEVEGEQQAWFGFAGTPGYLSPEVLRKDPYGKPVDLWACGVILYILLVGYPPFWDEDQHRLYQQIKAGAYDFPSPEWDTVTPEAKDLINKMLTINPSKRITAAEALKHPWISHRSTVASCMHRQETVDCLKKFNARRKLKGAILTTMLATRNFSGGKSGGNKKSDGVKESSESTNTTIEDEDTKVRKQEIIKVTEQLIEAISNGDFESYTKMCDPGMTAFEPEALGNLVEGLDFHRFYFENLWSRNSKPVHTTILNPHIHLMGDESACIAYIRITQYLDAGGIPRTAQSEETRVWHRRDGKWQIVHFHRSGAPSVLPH
Chain of 5'-AMP-activated protein kinase catalytic subunit alpha-2 (Homo sapiens) (P54646 whole entry, looked up): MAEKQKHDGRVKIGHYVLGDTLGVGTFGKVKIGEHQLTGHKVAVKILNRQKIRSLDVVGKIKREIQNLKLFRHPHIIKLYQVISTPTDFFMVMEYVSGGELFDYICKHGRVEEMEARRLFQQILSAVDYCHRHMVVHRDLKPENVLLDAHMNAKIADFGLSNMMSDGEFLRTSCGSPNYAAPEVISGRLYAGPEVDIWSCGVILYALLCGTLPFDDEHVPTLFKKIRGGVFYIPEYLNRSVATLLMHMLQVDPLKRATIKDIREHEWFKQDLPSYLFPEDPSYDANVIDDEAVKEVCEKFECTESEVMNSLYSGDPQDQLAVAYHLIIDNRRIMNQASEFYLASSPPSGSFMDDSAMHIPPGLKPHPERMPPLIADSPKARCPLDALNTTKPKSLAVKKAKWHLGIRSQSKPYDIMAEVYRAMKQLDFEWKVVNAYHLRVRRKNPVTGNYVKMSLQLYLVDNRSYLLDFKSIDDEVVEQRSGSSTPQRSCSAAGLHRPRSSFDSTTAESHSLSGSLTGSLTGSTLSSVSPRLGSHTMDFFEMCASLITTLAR
Chain of Calcium/calmodulin-dependent protein kinase type II subunit delta (Homo sapiens) (Q13557 whole entry): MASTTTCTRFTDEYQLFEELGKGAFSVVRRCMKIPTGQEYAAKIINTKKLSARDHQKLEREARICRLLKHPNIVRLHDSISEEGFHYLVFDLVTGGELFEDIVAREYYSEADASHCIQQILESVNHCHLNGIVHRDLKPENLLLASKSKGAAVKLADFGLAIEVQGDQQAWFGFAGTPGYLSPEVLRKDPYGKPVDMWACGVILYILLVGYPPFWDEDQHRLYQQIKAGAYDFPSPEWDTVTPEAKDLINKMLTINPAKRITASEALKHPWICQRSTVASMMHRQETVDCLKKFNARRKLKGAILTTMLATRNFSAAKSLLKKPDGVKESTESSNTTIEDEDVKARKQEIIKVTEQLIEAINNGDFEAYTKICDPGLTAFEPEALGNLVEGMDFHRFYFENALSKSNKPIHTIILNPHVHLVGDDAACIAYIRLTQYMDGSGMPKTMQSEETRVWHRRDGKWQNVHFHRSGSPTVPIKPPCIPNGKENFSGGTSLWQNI
Chain of Serine/threonine-protein kinase Chk2 (Homo sapiens) (O96017 whole entry): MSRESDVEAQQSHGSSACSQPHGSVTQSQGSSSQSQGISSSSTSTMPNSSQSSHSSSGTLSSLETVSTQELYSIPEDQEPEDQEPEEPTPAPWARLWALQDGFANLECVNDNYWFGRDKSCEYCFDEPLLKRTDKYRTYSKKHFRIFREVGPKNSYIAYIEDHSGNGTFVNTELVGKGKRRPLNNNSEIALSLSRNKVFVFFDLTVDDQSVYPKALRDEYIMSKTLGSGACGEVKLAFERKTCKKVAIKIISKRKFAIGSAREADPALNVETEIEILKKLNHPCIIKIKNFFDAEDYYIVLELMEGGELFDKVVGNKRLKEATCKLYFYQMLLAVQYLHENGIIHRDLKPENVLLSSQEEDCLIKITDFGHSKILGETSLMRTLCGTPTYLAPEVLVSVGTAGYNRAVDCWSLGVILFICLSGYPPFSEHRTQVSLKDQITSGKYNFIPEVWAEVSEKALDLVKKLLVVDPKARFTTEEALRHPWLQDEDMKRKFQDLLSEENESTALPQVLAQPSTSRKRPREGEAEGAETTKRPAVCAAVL
Chain of Calcium/calmodulin-dependent protein kinase type 1D (Homo sapiens) (Q8IU85 whole entry, looked up): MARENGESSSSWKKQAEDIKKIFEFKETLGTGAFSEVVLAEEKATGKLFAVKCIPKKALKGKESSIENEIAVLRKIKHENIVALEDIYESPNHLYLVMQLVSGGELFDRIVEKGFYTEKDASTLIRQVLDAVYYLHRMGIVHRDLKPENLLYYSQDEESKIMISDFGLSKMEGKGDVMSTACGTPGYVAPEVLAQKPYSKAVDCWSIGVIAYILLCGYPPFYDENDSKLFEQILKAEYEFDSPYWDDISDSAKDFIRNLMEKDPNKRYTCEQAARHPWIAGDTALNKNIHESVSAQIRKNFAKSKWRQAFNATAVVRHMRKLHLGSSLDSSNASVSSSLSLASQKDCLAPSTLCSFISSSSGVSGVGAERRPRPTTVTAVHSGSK

By inhibition is commonly meant the change of the read-out against control, counted positive when it falls. Turning to `COc1ccccc1Nc1ncc(-c2ccccc2)o1`, the inhibition was 4.09% in experiment [1]; -0.18% in [2]; -4.21% in experiment [3]; -0.58% in experiment [4]; 3.87% in experiment [5]; 2.96% in experiment [6]. In addition, the inhibition in [7] was 4.49%; in experiment [8], -0.11%; in experiment [9] it was -0.14%; in experiment [10], 3.16%; in [11], 0.2%; in [12], 3.81%. Also, the inhibition is 4.92% in experiment [13]; 0.89% in [14]; -8.72% in [15]; -2.97% in [16]; -2.91% in [17]; -2.63% in [18]. The results for the inhibition in [19] and in [20] were -3.53% and -1.69%, respectively.

Regarding `Nc1nc(-c2ccccn2)c(-c2ccc3ncccc3n2)s1`, the inhibition is 3.76% in [1]; 4.24% in experiment [2]; 5.19% in [3]; -0.41% in [4]; 2.4% in [5]; 0.9% in [6]. Moreover, the inhibition in [7] is 3.83%; in experiment [8] it was -0.97%; in [9] it was 0.3%; in [10] it was 1.9%; in experiment [11], 2.01%; in [12], 0.62%. The inhibition is 2.75% in experiment [13]; -0.73% in [14]; -1.69% in experiment [15]; 4.2% in experiment [16]; 6.33% in [17]; 2.16% in [18]. For the same compound, the inhibition in [19] is 4.44%; in [20] it was 4.05%.

On to `CCn1c(-c2nonc2N)nc2c(N3CCCC3)nccc21`, for which the inhibition was determined as 0.77% in experiment [1]; 4.51% in experiment [2]; 0.95% in experiment [3]; 1.14% in [4]; 1.31% in experiment [5]; 1.48% in [6]. Moreover, the inhibition was 3.56% in experiment [7]; -0.31% in [8]; -0.81% in experiment [9]; -1.53% in experiment [10]; -3.88% in experiment [11]; -2.38% in experiment [12]. Moreover, the inhibition in experiment [13] was -0.97%; in experiment [14] it was -0.74%; in experiment [15] it was -0.33%; in experiment [16], 2.68%; in experiment [17], 0.57%; in experiment [18] it was -2.44%. Also, the inhibition in experiment [19] was -2.51%; in experiment [20], 0.86%.

For the compound `COc1cc(C=NNc2ncnc3c2cnn3-c2ccccc2)ccc1O`, the inhibition in [1] came out at 6.79%; in experiment [2], 16.1%; in [3] it was 57.3%; in experiment [4], 8.76%; in [5], 40.1%; in [6], 10.3%. Also, the inhibition in experiment [7] came out at 43.5%; in [8], 0.83%; in experiment [9], 2.96%; in experiment [10], 3.14%; in experiment [11], 5.31%; in experiment [12], 3.65%. Further, the inhibition is 12.4% in [13]; -0.28% in experiment [14]; -1.35% in experiment [15]; -2.23% in experiment [16]; -2.87% in experiment [17]; -3.59% in [18]. In addition, the inhibition in experiment [19] was -0.98%; in experiment [20], -5.64%.

As to `CS(=O)(=O)Nc1ccc(N/C=C2\C(=O)Nc3ccccc32)cc1`, the inhibition in experiment [1] was determined as 4.21%; in [2], 12.6%; in experiment [3] it was 43.9%; in [4] it was 2.83%; in experiment [5] it was 16.5%; in experiment [6] it was 4.09%. Further, the inhibition in [7] is 30.6%; in [8], -1.16%; in experiment [9] it was 0.24%; in [10] it was -3.83%; in experiment [11] it was -2.22%; in [12] it was -2.44%. The inhibition in experiment [13] was 4.73%; in [14], -0.09%; in experiment [15], -1.35%; in [16], -0.22%; in [17], 5.75%; in experiment [18], -1.67%. Moreover, the inhibition is 10.4% in experiment [19] and -1.81% in experiment [20].

For `CCN1CCC(CC(=O)Nc2n[nH]c3nc(-c4cccs4)c(Br)cc23)CC1`, the inhibition is 5.99% in [1]; -2.53% in experiment [2]; 9.14% in experiment [3]; 3.39% in experiment [4]; 21.7% in experiment [5]; 2.29% in [6]. Besides, the inhibition is 18.5% in [7]; -0.45% in experiment [8]; 1.72% in [9]; -4.08% in experiment [10]; -1.26% in experiment [11]; -1.29% in experiment [12]. The inhibition in [13] was 7.67%; in experiment [14] it was 0.29%; in experiment [15], -0.89%; in experiment [16], 2.28%; in experiment [17], 2.57%; in experiment [18], -3.64%. Also, the inhibition in experiment [19] is -3.75%; in experiment [20] it was 0.43%.
